Compound activity deposited in PubChem BioAssay by several laboratories.
The list is not random: actives were taken first. Their share in the collection is about 2.2%.
TROY signal inh: TROY signaling inhibition; Q293 LMP1-TROYcd NF-kB luciferase reporter, 4 h; inhibition, % at 10 µM; 360,000 compounds, 0.98% hits; AID 1347056;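 active means compounds whose plate-normalised and pattern-corrected inhibition of the luciferase reporter signal at the single screening dose is 50% or more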
HSP90 refold inh: blocks HSP90-mediated luciferase refolding in reticulocyte lysate; Rabbit reticulocyte lysate, luciferase refolding luminescence, 3 h; inhibition, % at 5.6 µM; 290,000 compounds, 0.91% hits; AID 1789;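 active means inhibition above the screen-wide mean plus 3 SD, computed separately per campaign, cut at about 16% in these data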;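 further: 0% = DMSO wells and 100% = 60 µM geldanamycin wells; inhibitors lower the luminescence because luciferase stays unfolded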
LGR2 antag: inhibitors of bursicon-induced Drosophila LGR2 receptor cAMP signaling; inhibition, % at 9.99 µM; 380,000 compounds, 0.35% hits; AID 720647; HEK293 LGR2, CRE-luciferase, bursicon-stimulated, 4 h;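 active means drop in luminescence signal, shown as inhibition above about 50% in the replicate tests, limit read from the data, passing the limit was not always enough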;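 further: agonist challenge used bursicon conditioned medium at about half maximal strength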
TWEAK-Fn14 inh: blocks TWEAK-Fn14 interaction in a reporter cell assay; TWEAK-stimulated Fn14 reporter cells, luciferase luminescence, 8 h; 360,000 compounds, 2% hits; inhibition, % at 10 µM; AID 1159606; in the data active means inhibition above about 50%
HSP90 confirm: confirmation of HSP90 inhibitors; rabbit reticulocyte lysate, luciferase refolding luminescence, 3 h; inhibition, % at 5.9 µM; shares compounds with HSP90 refold inh; 2,300 compounds, 64% hits; AID 1846; in the data active means inhibition above about 18%;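 further: 0% = vehicle wells and 100% = reference inhibitor wells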
FLuc counter: firefly luciferase inhibition, HSP90 counter-screen; AID 1847; purified native firefly luciferase, luminescence; inhibition, % at 5.9 µM; shares compounds with HSP90 refold inh; 2,300 compounds, 48% hits;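 active means inhibition above the mean inhibition of all tested sample wells plus 3 SD, cut at about 10% in these data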;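 further: 0% = DMSO with luciferase and 100% = wells lacking luciferase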
Target sequence (P08659 whole entry, looked up): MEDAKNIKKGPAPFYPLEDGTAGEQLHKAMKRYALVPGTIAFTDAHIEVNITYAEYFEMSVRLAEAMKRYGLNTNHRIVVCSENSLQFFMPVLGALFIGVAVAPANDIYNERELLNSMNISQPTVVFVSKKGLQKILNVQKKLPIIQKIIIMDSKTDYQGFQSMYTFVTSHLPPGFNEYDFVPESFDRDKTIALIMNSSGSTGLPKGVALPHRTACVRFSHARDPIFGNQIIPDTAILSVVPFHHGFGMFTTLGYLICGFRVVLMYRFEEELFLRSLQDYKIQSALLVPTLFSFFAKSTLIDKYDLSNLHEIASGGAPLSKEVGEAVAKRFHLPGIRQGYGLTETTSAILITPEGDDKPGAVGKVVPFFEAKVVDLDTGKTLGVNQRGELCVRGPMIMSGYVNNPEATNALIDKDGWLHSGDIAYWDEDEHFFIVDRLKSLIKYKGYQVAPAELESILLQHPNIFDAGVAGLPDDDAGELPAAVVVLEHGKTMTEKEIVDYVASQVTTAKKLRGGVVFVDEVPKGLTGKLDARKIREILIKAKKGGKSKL
Active calls of the source: *; ? = inconclusive; . = no result given.

SMILES	TROY signal inh	HSP90 refold inh	LGR2 antag	TWEAK-Fn14 inh	HSP90 confirm	FLuc counter
Cn1nnnc1Sc1ncnc2scc(-c3ccccc3Br)c12	29.9	.	20.2	38.6	.	.
Oc1ccc(CNc2ccccc2)c2cccnc12	7.9	-4.5	.	20.9	.	.
CC(=O)NN1C(=O)c2ccc3c4c(ccc(c24)C1=O)C(=O)N(NC(C)=O)C3=O	-24.3	44.7*	-1.0	11.4	29.6*	-1.8
CCN(CC)S(=O)(=O)c1ccc(C)c(NC(=O)CN(C)C)c1	53.4*	48.8*	-10.4	15.8	-3.5	-4.5
Cc1ccc2nc(-c3ccccc3)cn2c1	85.5*	85.9*	.	105.4*	91.8*	83.0*
Oc1ccc(-c2cn3cc(C(F)(F)F)ccc3n2)cc1	-54.7	17.0*	42.7	28.2	49.1*	39.6*
COc1ccc(C)cc1S(=O)(=O)N1CCCC(C(=O)N2CCN(c3ccccc3)CC2)C1 (stereo unspecified)	13.3	22.5*	10.6	6.2	3.2	-2.2
COc1ccc(NC(=O)c2ccc3c(c2)OCO3)cc1	-24.2	18.7*	-26.3	33.7	26.7*	13.9*
COc1ccc(N2CCN(CCCn3c(=S)[nH]c4ccccc4c3=O)CC2)cc1	-7.3	0.0	8.7	-50.2	.	.
CN1CCN(C(=O)C2=C[C@@H](c3ccc(Br)cc3)C[C@@H](OCc3ccc(CO)cc3)O2)CC1	2.9	25.3*	-20.0	8.9	-2.6	-4.0
Cn1c2ccccc2c(=O)c2cc(C#CC3(O)CCCCC3)ccc21	88.1*	72.4*	82.3*	89.7*	76.3*	71.4*
CCCNC(=O)Nc1ccc2c(c1)C(=O)N(C)[C@@H]1CC[C@H](CC(=O)OC)O[C@@H]1CO2	.	.	9.1	.	.	.
COCc1cn(CC[C@H]2CC[C@@H](NC(=O)Nc3ccc(F)cc3)[C@@H](CO)O2)nn1	.	.	-14.7	.	.	.
Cc1ccc(-c2nc3cc(NC(=O)C(C)C)ccc3o2)cc1C	80.3*	33.9*	.	86.2*	52.9*	54.1*
CC(=O)Nc1ccc(/C=C/C(=O)c2ccc3c(c2)OCCO3)cc1	-7.1	5.5	3.8	29.7	.	.
COc1ccc(-c2cc(C(F)(F)F)nc(N)n2)cc1	-18.9	1.3	-26.8	45.9	.	.
COc1cccc(CNC(=O)C2=C(C)C(=O)OC23CCC(C)CC3)c1 (stereo unspecified)	20.3	34.9*	.	-14.4	-2.0	-3.8
Cc1cc(N/N=C/c2cccc(Br)c2)nc2ccccc12	-97.2	2.5	-52.2	-38.8	.	.
Cc1ccc(/C=N/NC(=O)c2ccccn2)s1	5.2	18.0*	?	51.0*	30.6*	18.8*
COCC#Cc1ccc2c(c1)O[C@@H](CN(C)S(=O)(=O)c1ccc(OC)cc1)[C@H](C)CN([C@H](C)CO)S2(=O)=O	.	.	-15.8	.	.	.
O=C1c2ccc3c4c(ccc(c24)C(=O)N1NC(=O)C(F)(F)F)CC3	-2.6	-0.7	11.3	8.8	.	.
Cc1ccc2nc(-c3ccc(O)c(O)c3)cn2c1	-8.7	30.2*	?	68.5*	41.1*	9.7*
C[C@@H]1CCCCO[C@H](CN(C)C(=O)Nc2cccc3ccccc23)[C@@H](C)CN([C@H](C)CO)C(=O)c2cc(NC(=O)c3ccncc3)ccc2O1	.	.	9.6	.	.	.
CC(C)C(=O)Nc1ccc(-c2nc3cccnc3o2)cc1	12.8	26.3*	.	60.4*	30.0*	6.8
COc1ccccc1S(=O)(=O)N[C@@H]1CC[C@@H](CCNC(=O)C2CCC2)O[C@H]1CO	.	.	-2.5	.	.	.
SMILES	TROY signal inh	HSP90 refold inh	LGR2 antag	TWEAK-Fn14 inh	HSP90 confirm	FLuc counter
COc1ccc(-c2cc3c(=O)n(CC(=O)NCCCN4CCN(Cc5ccccc5)CC4)ncn3n2)cc1	-11.8	25.6*	13.9	22.6	51.0*	34.7*
COc1cccc(-c2cc(C(=O)N3CCOCC3)no2)c1	-15.9	18.5*	-21.7	-45.8	18.6*	-4.1
Cc1ccc(NC2=C(Cl)C(=O)c3ccccc3C2=O)cc1	-39.2	3.7	-25.0	10.7	.	.
COc1cc2cc(CN(C(=O)NC3CCCCC3)C3CCCC3)c(=O)[nH]c2cc1OC	-2.8	22.1*	.	6.7	-4.3	-7.5
COc1cccc(-c2nc(-c3ccccn3)no2)c1	.	68.8*	.	.	86.3*	77.7*
CC(=O)Nc1ccc(N/C=C/C(=O)c2ccco2)cc1	-9.1	-2.7	.	-9.4	.	.
O=C(O)C1CC=CCC1C(=O)Nc1ccc2c(c1)OCCO2 (stereo unspecified)	58.7*	38.2*	.	79.3*	1.4	8.4
CCCCOc1ccc(C(=O)Nc2cccc(C)n2)cc1	37.1	11.4	.	31.1	.	.
O=C(C1CC1)N1CCc2cc(Br)cc(S(=O)(=O)NCCCN3CCCCC3)c21	3.4	-2.8	-3.6	-11.3	.	.
COc1ccc(S(=O)(=O)N[C@H]2C=C[C@@H](CC(=O)N3CCN(c4ccccc4)CC3)O[C@H]2CO)cc1	.	.	-5.3	.	.	.
CC(=O)Nc1ccc(-c2cn3cc(C)ccc3n2)cc1	-74.2	4.1	13.4	3.2	.	.
CC(C)(C)c1ccc(-c2nc(-c3ccncc3)no2)cc1	72.4*	20.3*	?	78.8*	33.4*	32.4*
C[C@@H]1CN([C@@H](C)CO)S(=O)(=O)c2ccc(C3=CCCC3)cc2O[C@H]1CN(C)C(=O)CN(C)C	.	.	2.0	.	.	.
COc1ccc(C2NC(=O)NC3=C2CCc2ccccc23)cc1 (stereo unspecified)	-1.0	3.5	.	7.5	.	.
Cn1cc(CN2CCCC(CO)(Cc3cccc(Cl)c3)C2)cn1 (stereo unspecified)	10.5	-2.6	8.6	-3.4	.	.
CCCS(=O)(=O)c1cnc(C2COc3ccccc3O2)nc1N (stereo unspecified)	80.9*	92.6*	94.5*	102.1*	87.7*	80.1*
CCCOc1cccc(C(=O)Nc2ccc3c(c2)OCCO3)c1	6.5	20.8*	33.0	26.7	40.4*	24.6*
CCOc1ccc(-c2nc(CN3CCCC(C(=O)N4CCOCC4)C3)c(C)o2)cc1 (stereo unspecified)	-13.9	18.5*	-3.9	16.9	24.4*	-2.8
C[C@@H]1CN([C@H](C)CO)S(=O)(=O)c2ccc(-c3cccnc3)cc2O[C@@H]1CN(C)C	.	.	3.2	.	.	.
Cc1nc(NC(=O)c2ccccc2)sc1-c1csc(Nc2ccc(Cl)cc2Cl)n1	.	44.8*	.	.	34.9*	-12.8
O=C1NC(c2ccc(Cl)cc2Cl)Oc2ccccc21 (stereo unspecified)	-14.1	-2.1	-4.3	-10.7	.	.
O=C1c2ccccc2C(=O)c2[nH]c(=O)[nH]c21	53.8*	24.5*	34.9	45.1	19.1*	-9.6
Cc1cc(C(=O)COC(=O)c2ccc3c(c2)OCO3)c(C)n1CC1CCCO1 (stereo unspecified)	76.6*	28.9*	-49.9	58.3*	48.9*	53.8*
c1ccc2c(c1)[nH]c1c(NCC3CCCO3)ncnc12 (stereo unspecified)	19.6	32.4*	.	25.0	-7.1	-10.8
C[C@H]1CN([C@@H](C)CO)C(=O)c2cc(NS(=O)(=O)c3cn(C)cn3)ccc2O[C@H]1CN(C)Cc1ccccc1	.	.	9.9	.	.	.
